Active and inactive are the calls of the source. How the calls were made is not given here.
Each molecule was assayed on HIV-1 nucleocapsid protein NCp7 (binding to TG oligonucleotide) (assay: HIV Nucleocapsid (AID 346;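 further: potency is for inhibitors that block NC binding and lower polarization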)). Details: HIV-1 NC / fluorescein-TGTGTGTG probe, fluorescence polarization.
Outline: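 HIV-1 NC (100 nM) binding to fluorescein-labelled ssDNA TG4xF (10 nM) in Hepes pH 7.5, 250mM NaCl, 1uM ZnCl2, TCEP and 2-mercaptoethanol; compounds pin-transferred, 1 hr room temperature, fluorescence polarization read on CCD imager.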
Potency means the concentration at half of the fitted maximal effect.

| Structure (SMILES) | Potency |
| --- | --- |
| O=C(Oc1ccccc1)N1CCC[C@@]2(CCN(c3ccccc3)C2)C1 | > 20 µM (inactive) |
| COC(=O)N1CCC[C@@]2(CCN(C(=O)Nc3cccc(F)c3)C2)C1 | > 20 µM (inactive) |
| CN(C)Cc1ccccc1-c1nc(NC2CC2)c2ccccc2n1 | > 20 µM (inactive) |
| COc1cccc(-c2cncnc2NCc2ccccc2OC)c1 | > 20 µM (inactive) |
| O=C(c1ccco1)N1CCC2(CC1)CCN(c1cccc(-c3ccccc3)c1)CC2 | > 20 µM (inactive) |
| Cn1c(=O)c(-c2ccc(F)cc2)nc2cnc(Oc3ccccc3)nc21 | > 20 µM (inactive) |
| O=c1c(-c2ccc(F)cc2)nc2cnc(N3CCNCC3)nc2n1-c1ccccc1 | > 20 µM (inactive) |
| Cc1cccc(CNc2ncnc3ccc(-c4ccccc4C#N)cc23)c1 | > 20 µM (inactive) |
| Cc1nc2cnc(Oc3ccccc3)nc2n(C)c1=O | > 20 µM (inactive) |
| O=C(c1cc(C(F)(F)F)cc(C(F)(F)F)c1)N1CCC2(CCN(Cc3nccs3)CC2)CC1 | > 20 µM (inactive) |
| N#Cc1ccccc1-c1ccc2ncnc(N3CCNCC3)c2c1 | > 20 µM (inactive) |
| Cn1cccc1C(=O)N1CCC2(CC1)CCN(c1ccccc1)CC2 | > 20 µM (inactive) |
| CN(C)C(=O)c1ccc(-c2ccc3ncnc(Nc4ccc(F)cc4)c3c2)cc1 | > 20 µM (inactive) |
| COC(=O)N1CCC2(CC1)CN(c1ccccc1)C2 | > 20 µM (inactive) |
| CC(C)NC(=O)N1CCC2(CC1)CCN(S(=O)(=O)c1ccccc1)CC2 | > 20 µM (inactive) |
| COc1ccc(CNc2ncnc3ccc(-c4cccc(C#N)c4)cc23)c(OC)c1 | > 20 µM (inactive) |
| Cc1cccc(CNc2cc(-c3ccccc3CN(C)C)ncn2)c1 | > 20 µM (inactive) |
| Cc1cccc(CNc2ncnc3ccc(-c4cccc(C#N)c4)cc23)c1 | > 20 µM (inactive) |
| COC(=O)N1CCC2(CCN(Cc3nccs3)CC2)CC1 | > 20 µM (inactive) |
| Cn1c(=O)c(-c2cc(F)cc(F)c2)nc2cncnc21 | > 20 µM (inactive) |

| Structure (SMILES) | Potency |
| --- | --- |
| CNc1cc(-c2c(C)noc2C)ncn1 | > 20 µM (inactive) |
| COc1ccc(CNc2nc(-c3ccccc3CN(C)C)nc3ccccc23)c(OC)c1 | > 20 µM (inactive) |
| COc1ccc(Oc2ncc3nc(-c4ccc(F)cc4)c(=O)n(CCC#N)c3n2)cc1 | > 20 µM (inactive) |
| COCCNc1ncnc2ccc(-c3c(C)noc3C)cc12 | > 20 µM (inactive) |
| O=C(c1cnccn1)N1CCC[C@@]2(CCN(C(c3ccccc3)c3ccccc3)C2)C1 | > 20 µM (inactive) |
| COCC(=O)N1CCC2(CCN(Cc3ccc(C#N)cc3)CC2)CC1 | > 20 µM (inactive) |
| c1ccc(-c2cccc(N3CCC4(CCNCC4)CC3)c2)cc1 | > 20 µM (inactive) |
| O=c1c(-c2cc(F)cc(F)c2)nc2cnc(N3CCNCC3)nc2n1C1CC1 | > 20 µM (inactive) |
| COCC(=O)N1CCC2(CC1)CN(Cc1nccs1)C2 | > 20 µM (inactive) |
| COc1ncc2nc(C)c(=O)n(Cc3ccc(F)cc3)c2n1 | > 20 µM (inactive) |
| COCC(=O)N1CCC2(CC1)CCN(c1ccccn1)CC2 | > 20 µM (inactive) |
| CS(=O)(=O)N1CCC[C@@]2(CCN(Cc3nccs3)C2)C1 | > 20 µM (inactive) |
| COc1ccccc1CN1CCC2(CC1)CCN(S(C)(=O)=O)CC2 | > 20 µM (inactive) |
| CN1CCCC2(CCN(C(=O)c3cccc(F)c3)CC2)C1 | > 20 µM (inactive) |
| CS(=O)(=O)N1CCC2(CCN(Cc3nccs3)CC2)CC1 | > 20 µM (inactive) |
| N#Cc1ccccc1-c1ccc2ncnc(NCCN3CCOCC3)c2c1 | > 20 µM (inactive) |
| O=c1c(-c2cc(F)cc(F)c2)nc2cnc(N3CCOCC3)nc2n1C[C@H]1CCCO1 | > 20 µM (inactive) |
| COCCn1c(=O)c(-c2cn(C)c3ccccc23)nc2cnc(Oc3ccc(OC)cc3)nc21 | > 20 µM (inactive) |
| Cn1cc(-c2nc3cnc(N4CCNCC4)nc3n(CCc3ccccc3)c2=O)c2ccccc21 | > 4 µM (inactive) |
| CC(C)CN1CC[C@@]2(CCCN(S(=O)(=O)c3ccccc3)C2)C1 | > 20 µM (inactive) |
